L3MBTL1 block = blocks human L3MBTL1; Q9Y468; AlphaScreen L3MBTL1–H3K9me1 peptide binding; Potency, µM (series often up to 57.1 µM), without a hit: at the top dose activity, negative = inhibition, hits mostly inhibitors; 230,000 tested, 0.66% active; AID 485360; also: % is scaled to controls: 0 for no effect and ±100 for the full control effect; nearly all actives have a fitted effect of over 60% in size
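Displacement of a biotinylated histone H3(1-15) peptide monomethylated at Lys9 (75 nM) from L3MBTL1 (50 nM) was measured by AlphaScreen after a 30 min room-temperature compound incubation; cefsulodin titration served as intraplate control.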
HP1b chromo inh = blocks HP1-beta chromodomain binding to methylated histone tails; 390,000 tested, 0.56% active; Potency, µM (series often up to 114 µM), inactives show top-dose activity change, negative = inhibition, actives largely listed as inhibitors; P83916; AID 540317; AlphaScreen HP1-beta / biotin-H3K9me3 peptide binding; also: nearly all actives have a fitted effect of over 70% in size
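AlphaScreen: HP1-beta (50 nM) preformed 30 min with biotin-H3(1-18)K9me3 peptide (50 nM) in PBS pH 7.4, 0.01% Tween-20. Compound added for 30 min at RT, then streptavidin donor/nickel chelate acceptor beads (10 ug/mL) for 30 min.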
BAZ2B inh = BAZ2B (human) inhibition; Q9UIF8; AID 504333; Potency, µM (top dose mostly 114 µM), without a hit: at the top dose activity change, negative = inhibition, usual class: inhibitors; 360,000 tested, 4.4% active; AlphaScreen BAZ2B-H3K14Ac peptide displacement; also: % is scaled to controls: 0 for no effect and ±100 for the full control effect; nearly all actives have a fitted effect of over 60% in size
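Multi-concentration screen (max 110 uM) measuring displacement of acetylated histone H3 peptide from BAZ2B by AlphaScreen, using 50 nM protein, 50 nM peptide and 10 ug/mL streptavidin donor plus Ni-chelate acceptor beads.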
JMJD2A Tudor = inhibitors of human JMJD2A Tudor domain | O75164 | 390,000 tested, 4.4% active | Potency, µM (doses to about 114 µM), inactives show top-dose activity change, negative = inhibition, hits mostly inhibitors | AID 504339 | AlphaScreen JMJD2A-Tudor / H3K4me3 peptide binding; also: % is scaled to controls: 0 for no effect and ±100 for the full control effect; nearly all actives have a fitted effect of over 50% in size
Target sequence (O75164 whole entry, looked up, the tested form may be a part): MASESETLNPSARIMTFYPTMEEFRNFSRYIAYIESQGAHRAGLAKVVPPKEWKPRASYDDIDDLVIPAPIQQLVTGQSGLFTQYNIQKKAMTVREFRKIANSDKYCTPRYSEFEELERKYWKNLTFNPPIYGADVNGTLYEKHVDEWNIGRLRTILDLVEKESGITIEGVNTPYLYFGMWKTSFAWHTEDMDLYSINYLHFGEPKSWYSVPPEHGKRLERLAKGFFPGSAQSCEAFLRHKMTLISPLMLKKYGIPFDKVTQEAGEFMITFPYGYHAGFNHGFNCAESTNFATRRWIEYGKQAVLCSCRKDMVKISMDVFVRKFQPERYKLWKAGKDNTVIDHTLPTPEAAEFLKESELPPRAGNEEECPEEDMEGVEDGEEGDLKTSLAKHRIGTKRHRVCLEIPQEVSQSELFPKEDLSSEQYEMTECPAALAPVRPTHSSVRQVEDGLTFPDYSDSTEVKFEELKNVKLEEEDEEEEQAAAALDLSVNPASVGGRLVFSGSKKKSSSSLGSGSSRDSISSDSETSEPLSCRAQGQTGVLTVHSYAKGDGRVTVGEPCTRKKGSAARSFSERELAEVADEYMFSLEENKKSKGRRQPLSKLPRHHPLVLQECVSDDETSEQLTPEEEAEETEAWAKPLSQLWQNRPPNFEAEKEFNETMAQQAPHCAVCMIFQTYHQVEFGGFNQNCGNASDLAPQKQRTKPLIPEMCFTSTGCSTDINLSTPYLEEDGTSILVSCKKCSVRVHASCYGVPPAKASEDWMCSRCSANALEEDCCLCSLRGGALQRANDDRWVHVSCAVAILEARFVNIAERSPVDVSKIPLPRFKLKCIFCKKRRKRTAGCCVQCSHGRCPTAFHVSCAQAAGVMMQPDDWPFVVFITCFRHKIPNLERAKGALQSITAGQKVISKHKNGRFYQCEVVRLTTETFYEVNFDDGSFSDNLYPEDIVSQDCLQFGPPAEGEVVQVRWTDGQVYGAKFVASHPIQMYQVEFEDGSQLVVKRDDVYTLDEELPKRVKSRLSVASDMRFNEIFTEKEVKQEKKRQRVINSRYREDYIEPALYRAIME
Sfp inh = blocks B. subtilis Sfp PPTase activity; Potency, µM, for the others: largest response in the series, negative = inhibition, most hits filed as inhibitors; Q9F4F7; AID 1490; 310,000 tested, 3.5% active; Biochemical Sfp PPTase activity, qHTS;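 also: the enzyme is Sfp with the accession as filed and its product quenches rhodamine fluorescence; 0% = enzyme reaction without inhibitor and -100% = no enzyme wells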
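Step 1, compound plus 15 nM Sfp-PPTase, 15 min, room temperature. Step 2, add rhodamine-CoA (5 uM) and BHQ-2-YbbR (12.5 uM). Step 3, read 525/598 nm fluorescence at 0 and 30 min.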
G9a block = G9a (human) methyltransferase inhibition. Q96KQ7. G9a H3K9 monomethylation, AlphaScreen, 2 h. Potency, µM (top dose mostly 102 µM), for the others: at the top dose activity, negative = inhibition, most hits filed as inhibitors. 350,000 tested, 8.8% active. AID 504332; also: % is scaled to controls: 0 for no effect and ±100 for the full control effect; nearly all actives have a fitted effect of over 75% in size
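Using a bead-based AlphaScreen, monomethylated H3K9 product from 2 h room-temperature reactions (G9a 20 nM, peptide 500 nM, SAM 20 uM) was detected with 0.5 ug/mL rabbit anti-H3K9me1 antibody.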
* = called active by the depositor; ? = inconclusive; · = no result given; [ ] = remark or other dose. This is a sample that favours compounds with a hit; in the whole collection about 12% have one here. Calls follow the shape of the dose curve; as a rule, active = well fitted curve in the direction sought with a large enough effect; inconclusive = small, poorly fitted or top-dose-only effect, or another doubt; inactive = no such curve, though single readings can be large; an effect the other way counts as inactive or inconclusive. Potency is read from the fitted curve at half-maximal effect.

SMILES | L3MBTL1 block | HP1b chromo inh | BAZ2B inh | JMJD2A Tudor | Sfp inh | G9a block
COc1ccccc1N1CCN(C(=O)c2cc(-c3ccco3)on2)CC1 | -4% | 3% | -8% | ? | 2% | 45µM*
COCCCN1CN=C(Nc2nc3ccccc3o2)NC1 | 11% | 3% | -5% | 13µM* | -25% | ?
NC(=O)CSC1=N/C(=C\c2ccco2)C(=O)N1c1ccc(OC(F)F)cc1 | -25% | 22% | -37% | ? | -4% | ?
COc1ccccc1CNC(=O)c1cc2ccc3ccc(C)[nH]c3c2n1 | · | 34% | 2%[57.1 µM] | -12% | · | -22%[59 µM]
CCc1nnc(NC(=O)c2cccc(S(=O)(=O)N3CC(c4ccccc4)CC3=O)c2)s1 (configuration not stated) | · | 44% | 11% | -11% | 23% | -1%
Cc1ccc2oc(=O)n(CCNC(=O)Nc3ccc(C)c(F)c3)c2c1 | · | 83% | -6% | -6% | · | 11%[59 µM]
COc1cccc(CNC(=O)c2c(C)oc3nc(C)nc(N4CCOCC4)c23)c1 | · | 31% | 10%[57.1 µM] | -4% | · | -1%[59 µM]
Cc1ccc(/C=N/NC(=O)NC23CC4CC(CC(C4)C2)C3)o1 | -4% | ? | 19% | -35% | 89µM* | ·
Cc1ccc(-n2nc3ccc(NC(=O)/C=C/c4ccco4)cc3n2)cc1 | ? | -15% | ? | ? | ? | ?
COCCNC(=S)N(CCc1c(C)[nH]c2ccc(F)cc12)Cc1ccco1 | · | -5% | 71µM* | -35% | -7% | ?
O=C(O)Cn1c(-c2cscn2)nc2ccccc21 | -3% | -5% | ? | 16µM* | -14% | 45µM*
Cc1[nH]c2ccccc2c1/C=N/NC(=O)c1cccc([N+](=O)[O-])c1 | 2% | -10% | -25% | -1%[11.4 µM] | -1% | -45%
COc1cc2[nH]c(=O)n(Cc3ccc(C(=O)N4CCN(c5cc(Cl)ccc5C)CC4)cc3)c(=O)c2cc1OC | · | -11% | ? | -30% | · | -37%[59 µM]
CCOc1ccc(CCNC(=O)Cn2nnc(-c3ccc(C(F)(F)F)cc3)n2)cc1OCC | · | 32% | ? | -7% | · | 3%[59 µM]
Fc1ccc(C(c2nnnn2Cc2cccs2)N2CCN(C3CCCC3)CC2)cc1 (configuration not stated) | 10% | 16% | ? | -5% | 5% | -25%[59 µM]
CCN(CC)c1ccc(NC(=O)CCCCCN2C(=O)c3ccccc3C2=O)cc1 | ? | ? | 45µM* | 25µM* | -11% | 2.5µM*
COc1ccccc1CNC(=O)CSc1ccc(-c2cccs2)nn1 | · | 5% | -36% | -23% | 6% | -13%
CC(C)COc1ccc(C(=S)N2CCCC2)cc1 | · | 8% | · | -22% | · | ·
CC(=O)c1cc(NC(=O)c2ccccc2)c(=O)oc1C | · | ? | -21% | -33% | ? | 32µM*
COc1ccc(/C=C2/SC(=S)N(NS(=O)(=O)c3ccc(C)cc3)C2=O)cc1 | · | ? | 40µM* | ? | -10% | ?
c1ccc(Cc2ccc(OCCCNC3CCCC3)cc2)cc1 | -1% | · | 56µM* | · | ? | 13µM*
CC(C)OCCCNC(=O)CCCn1c(SCC(=O)c2ccc(Br)cc2)nc2c(sc3ccccc32)c1=O | · | 16% | -12% | -10% | · | 9%[59 µM]
CN1CCN(c2ccccc2NC(=O)c2ccc(-c3ccccc3[N+](=O)[O-])o2)CC1 | · | -31% | ? | 56µM* | -15% | ?
O=C(CSc1ncn[nH]1)OCN1C(=O)c2ccccc2C1=O | 0% | 31% | -2% | -2% | -21% | 35µM*
O=[N+]([O-])c1ccc(O)c(Nc2ncnc3ccc(Br)cc23)c1 | · | ? | ? | -31% | 7% | ?
SMILES | L3MBTL1 block | HP1b chromo inh | BAZ2B inh | JMJD2A Tudor | Sfp inh | G9a block
COc1ccccc1-n1c([S-])c(C(=O)Nc2ccccc2C(F)(F)F)[n+]2ccc(C(=O)NCCO)cc12 | · | ? | -19% | ? | 7% | 20µM*
CCOC(=O)CCCCC(=O)c1[nH]c(=O)[nH]c1CN1CCOCC1 | ? | -37% | 16µM* | 35µM* | 8% | ?
Cc1cc2cc(CN(Cc3cccs3)S(=O)(=O)c3ccc4c(c3)OCCO4)c(=O)[nH]c2cc1C | -10% | 33% | 3% | -5% | 7% | -5%
COC(=O)C(CCSC)NC(=O)c1cc2c(n(-c3ccc(Cl)cc3)c1=O)CCCC2=O (configuration not stated) | · | 14% | -7% | -11% | · | -24%[59 µM]
O=C(O)c1cccc(NC(CNS(=O)(=O)c2ccc(Cl)cc2)c2ccccc2)c1 (configuration not stated) | -23% | 6% | 79µM* | -23% | 6% | ?
Cc1ccc(-c2nc(CS(=O)(=O)CC(=O)Nc3ccc(Br)cc3F)c(C)o2)cc1 | · | 36% | ? | -12% | · | -1%[59 µM]
CSc1ccc(C(=S)N2CCCC2)cc1 | -3% | ? | -21% | -11% | 50µM* | 32µM*
CCOc1ccccc1N=NC1C(=O)N(C(N)=S)N=C1C (configuration not stated) | · | -3% | 7% | -4% | -25% | 50µM*
CCC(Oc1ccccc1)C(=O)Nc1ccc(O)c(-c2nc3cc(C)ccc3o2)c1 (configuration not stated) | · | 67% | 1% | 2% | · | 23%[59 µM]
CSCC[C@@H]1NC(=O)C/C=C\[C@@H](C)COC(=O)[C@@H](CCSC)NC(=O)C/C=C\[C@@H](C)COC1=O | · | · | · | · | 3% | ·
Cc1cccc(NC(=O)C2CCCN(S(=O)(=O)c3cccc4nonc34)C2)c1C (configuration not stated) | · | 42% | 15% | -12% | · | ?
Cc1ccc(CN2CCN(/N=C/c3cc(Br)ccc3F)CC2)cc1 | -18% | -1% | 50µM* | ? | 5% | 56µM*
COc1cc(/C=N/N(C)C)cc(Br)c1O | -1% | 13% | -32% | -27% | -10% | 14µM*
Cc1cccc(Nc2nnc(-c3ccc(C)c(S(=O)(=O)N4CCN(C)CC4)c3)c3ccccc23)c1 | · | 3% | ? | -33% | · | 18µM*
Cc1ccc(NC(=O)c2oc3ccc(S(=O)(=O)N4CCCCC4)cc3c2C)c(C)c1 | · | 47% | 24% | -26% | · | ?
C1CNCCOCCNCCN1 | -3% | 50% | 45µM* | -25% | -9% | -5%
O=C(O)c1cc(-c2ccc(/C=N/NC(=S)Nc3ccccc3)o2)ccc1Cl | ? | -7% | ? | -30% | 40µM* | -12%[59 µM]
